# From ChEMBL document CHEMBL1157539, “Thousands of chemical starting points for antimalarial lead identification” (Nature, 2010)
# System: Plasmodium falciparum
# Test: GSK_TCMDC: Inhibition of Plasmodium falciparum 3D7 in whole red blood cells, using parasite LDH activity as an index of growth. Test compounds present at 2uM
# Type: functional
row,SMILES,Inhibition
1,CCN(CC)/C(=N/C(=N)NCc1ccc(Cl)cc1)NCCCCCCN/C(=N\C(=N)NCc1ccc(Cl)cc1)N(CC)CC,100%
2,CN1CCC(c2csc3ccc(NC(=O)Nc4ccc(-c5ccncc5)c5ccccc45)cc23)CC1,98%
3,Cc1ccc(S(=O)(=O)N(CCCN2CCN(C)CC2)Cc2csc(-c3ccc(CNCc4ccccc4)cc3)n2)cc1.O=C(O)C(F)(F)F,97%
4,CCCCCCNC(=O)C1Cc2c([nH]c3ccccc23)C2(CCN(CCc3ccccc3)CC2)N1 (configuration not stated),96%
5,Cc1ccc2c(=O)n(C)c(=O)n(C)c2n1,98%
6,Cc1nc(NC(=N)N)nc2cc3c(cc12)CCC3.Cl,90%
7,FC(F)(F)c1ccc2[nH]c(-c3cccc(-c4cccc(CN5CCN(c6ccncc6)CC5)c4)c3)nc2c1.O=C(O)C(F)(F)F,100%
8,CN(C)CCN(C)Cc1nc(-c2ccc3c(Nc4ccc(Oc5ccccc5)cc4)ccnc3c2)cs1,100%
9,O=S(=O)(c1ccccc1C(F)(F)F)C1CC2CCC(C1)N2S(=O)(=O)c1ccc(Cl)c(C(F)(F)F)c1 (configuration not stated),97%
10,CS(=O)(=O)O.O=[N+]([O-])c1ccc(CNCCCCCCNCc2ccc([N+](=O)[O-])c3ccccc23)c2ccccc12,100%
11,COc1ccc(OC)c(Cc2cnc3nc(N)nc(N)c3c2C)c1 [PIRITREXIM],92%
12,CN1CCC(C(=O)Nc2ccc(-c3cccc(-c4nc5cc(F)ccc5[nH]4)c3)cc2)CC1,100%
13,CC(C)N1CCC(N(Cc2ccc(-c3ccc(C(F)(F)F)cc3)cc2)C(=O)Cn2c(CCc3cccc(F)c3F)nc(=O)c3cccnc32)CC1.O=C(O)C(O)C(O)C(=O)O,100%
14,CC(C)c1nc(N2CCN(C(=S)NCc3ccccc3)CC2)c(C#N)c2c1COC(C)(C)C2,99%
15,O=c1cc(NCCC(CNCc2cc3ccccc3o2)NCc2cc(Br)cc(Br)c2)[nH]c2ccccc12 (configuration not stated),100%
16,Cc1cccc2nc(-c3cccc(-c4ccc(C(=O)N5CCCCC5C(C)O)cc4)c3)[nH]c12 (configuration not stated),100%
17,O=C(Nc1cccc(CN2CCN(Cc3ccc(O)cc3)CC2)c1)c1cccc(C(F)(F)F)c1.O=C(O)C(F)(F)F,91%
18,Cc1[nH]n(-c2cccc(C(F)(F)F)c2)c(=O)c1-c1ccc(Cl)cc1,98%
19,CCc1c(C)nc2nc(Cc3cccc(F)c3)nn2c1N1CCN(c2ccccn2)CC1,100%

row,SMILES,Inhibition
1,Cl.O=C(NC1CCC(CCN2CCc3ccc(-c4cnccn4)cc3CC2)CC1)c1cccc(-n2cccn2)c1 (configuration not stated),93%
2,Cc1cccc2nc(-c3cccc(-c4ccc(NC(=O)C(C)C(=O)NC(C)C)cc4)c3)[nH]c12 (configuration not stated),85%
3,S=C(NCCN1CCOCC1)Nc1ccccc1,94%
4,Cc1cccnc1Nc1nc(-c2ccccn2)cs1,96%
5,CC(=O)Nc1ccc(CNC2Cc3ccc(-c4ccc(Cl)c(Cl)c4)cc3C2)cc1 (configuration not stated),89%
6,COc1cccc(NC(=O)Nc2ccc(C)c(-c3ccc(C(=O)Nc4ccncc4)cc3)c2)c1,99%
7,Cc1onc(-c2ccccc2)c1-c1nc(NC2CCCC(C)C2)no1 (configuration not stated),100%
8,CCCCOc1ccc(-c2nc3ccccc3[nH]2)cc1,86%
9,Nc1ncc(-c2cn[nH]c2)cc1-c1nc2ccc(F)cc2[nH]1,100%
10,Cl.O=C(Nc1cccc(Cl)c1Cl)N1CCc2cc3nccc(N4CCN5CCC[C@H]5C4)c3cc21,98%
11,Cn1cnc(CCNC(=O)c2ccc(-c3cccc(-c4nc5cc(C(F)(F)F)ccc5[nH]4)c3)cc2)c1,100%
12,CC(=O)Nc1ccc(Cl)c(Cl)c1,95%
13,COc1cccc(Nc2nccc(NCC(O)c3ccc(C(F)(F)F)cc3)n2)c1 (configuration not stated),99%
14,O=C(NCc1cccc(CN2CCOCC2)c1)c1cc(Br)cc(N2CCN(c3ccncc3)CC2)c1.O=C(O)C(F)(F)F,99%
15,Cc1c(C(=O)N2CCCC(C(F)(F)F)C2)sc2cccc(F)c12 (configuration not stated),99%
16,O=C(NC1CC1)c1ccc(Cn2c(SCc3cccc(Cl)c3)nc3ccccc3c2=O)cc1,90%
17,CCN(CCN(C)C)Cc1ccc(-c2ccc(NS(=O)(=O)c3cccc4cccnc34)cc2)cc1.O=C(O)C(F)(F)F,91%
18,CO/C(=C\C=C\c1cc2cc(Cl)c(Cl)cc2[nH]1)C(=O)NC1CC2CCCC(C1)N2C (configuration not stated),93%
